Among the data in PubChem BioAssay AID588413 (Sanford-Burnham Center for Chemical Genomics, 2011) are inhibition values, retold here.

Out of some 340,000 compounds screened, about 2,500 (0.74%) were called active. What follows is part of a selection rich in actives, with near analogues and random picks from the rest. Unmarked numbers belong to inactive results.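 The calls were made as follows: active = inhibition above about 55% (limit read from the data); inactive = the rest.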

The assay can be described thus: Gli-Sufu pathway antagonists, primary screen, luciferase luminescence, Sufu-KO-LIGHT cells, uHTS (AID 588413).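 Also: 0% = DMSO-treated cells and 100% = wells with medium but no cells.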 The settings on record: Sufu-KO-LIGHT fibroblasts, Gli luciferase reporter luminescence; at 5 µM; active compounds read high. A general note: In a reporter assay the amount or activity of a reporter protein is the signal.
The inhibition is the change of the read-out against control, counted positive when it falls. Take `O=C(NOCc1ccccc1)c1cccc([N+](=O)[O-])c1`: the inhibition is -14.1%.

For `CCN(CC(=O)Nc1ccc(OC)cc1)C(=O)CSCc1ccc(C)cc1`, the inhibition is -9.04%.

For `C=CCNC(=S)/N=c1/ccccn1Cc1ccccc1`, the inhibition is 67.3% (active).

Turning to `CCCOc1ccc(Cc2c(Cl)nc(SC)nc2NC)cc1`, the inhibition was 57.3% (active).

On to `Cc1ccc(-n2c(O)c(C=Nc3ccc(S(=O)(=O)Nc4ncccn4)cc3)c3ccccc3c2=O)cc1C`, for which the inhibition was -0.18%.

For the molecule `Cc1ccc(S(=O)(=O)N2CCN(C(=O)c3ccc(-n4cncn4)c([N+](=O)[O-])c3)CC2)cc1`, the inhibition is 1.3%.

For the molecule `CCN1/C(=C\c2ccc3ccccc3[n+]2CC)Sc2cc(C)ccc21`, the inhibition was 90% (active).

On to `S=C(Cc1ccc(Cl)cc1)N1CCOCC1`, for which the inhibition was 2.66%.

Regarding `COc1ccc(-n2c(Cc3cccn3C)nnc2SCC(=O)Nc2cc(C)cc(C)c2)cc1`, the inhibition was 0.63%.

Regarding `Cc1cccc(S(=O)(=O)N2CN(CC3CCCO3)c3nc4ccccc4nc32)c1` (stereo unspecified), the inhibition is 31.4%.

On to `COc1ccc(CCNC(=O)C(=O)NCC2CCCN2S(=O)(=O)c2cccs2)cc1OC` (stereo unspecified), for which the inhibition was 6.8%.

Regarding `CN(Cc1ccc(CNC[C@H]2O[C@@H](n3cnc4c(N)ncnc43)[C@H](O)[C@@H]2O)o1)S(C)(=O)=O`, the inhibition is -0.83%.

`O=C(C1CCCO1)N1CCN(C(=S)NC2CC2)CC1` (stereo unspecified): the inhibition was -11.3%.

On to `O=C(NCCC1CCCCN1S(=O)(=O)c1cccs1)C(=O)Nc1ccc(F)cc1F` (stereo unspecified), for which the inhibition is 15.3%.

Consider `CCS(=O)(=O)Nc1cc(C(=O)OC)ccc1C(=O)OC`, for which the inhibition was -3.7%.

`CC1CCN(Cc2nc3c(c(=O)n(C)c(=O)n3C)n2CCc2ccccc2)CC1`: the inhibition was 0.83%.

In the case of `CCCc1cc(=O)[nH]c(SCC(=O)c2cc(C)n(CCC)c2C)n1`, the inhibition was 1.52%.

As to `CCS(=O)(=O)Nc1ccc(C2=NN(S(=O)(=O)c3ccc(F)cc3)C(c3ccco3)C2)cc1` (stereo unspecified), the inhibition is 1.29%.

For `Cc1nn(C(C)C(=O)NCCC2=CCCCC2)c(=O)c2nn(-c3ccccc3)c(C)c12` (stereo unspecified), the inhibition is 3.02%.

For `CCn1c(NCCc2ccc(OC)c(OC)c2)nc2c1c(=O)n(C)c(=O)n2C`, the inhibition is 11.3%.

`N#CCC(=O)NC(=O)NCC1CC1`: the inhibition was -8.84%.

Take `O=C(CC(O)(C(F)(F)F)C(F)(F)F)Nc1ccc(Cl)c(Cl)c1`: the inhibition is 78.9% (active).

Consider `COc1ccc(CCNc2ncnc3c2nnn3Cc2ccccc2)cc1`, for which the inhibition is 4.12%.

With `O=C(CN1C(=O)c2ccccc2S1(=O)=O)N1CCc2ccccc21`, the inhibition is 64.8% (active).

For the molecule `O=C1Cc2ccccc2Sc2ccc(Cl)cc21`, the inhibition was 3%.

As to `CCCCC(=O)N1CC2(C)CN(C(=O)CCCC)CC(C)(C1)C2=O`, the inhibition is -15.8%.

With `CCN(CC)CCCN=Cc1c(O)n(-c2ccc(C)cc2)c(=O)c2ccccc12`, the inhibition is -0.11%.

As to `c1c2c(cc3sc(N4CCCCC4)nc13)OCCO2`, the inhibition is 66.6% (active).

Turning to `CC(=NCc1ccco1)c1c(C(F)(F)F)[nH]n(-c2nc3ccccc3s2)c1=O`, the inhibition is -17.2%.

`Cc1cc(C(=O)CSc2nc(N)cc(=O)[nH]2)c(C)n1CCc1ccc(Cl)cc1`: the inhibition was 0.27%.

On to `CCOc1ccc2nc(N(CCCN(C)C)C(=O)c3ccc(C(=O)c4ccccc4)cc3)sc2c1`, for which the inhibition was 65.2% (active).

For the molecule `CC(C)c1ccc(Cc2nnc(NCCCO)[nH]c2=O)cc1`, the inhibition is -3.48%.

With `CC(=O)c1ccc(Oc2cc(C)nc(-n3nc(C)cc3C)n2)cc1`, the inhibition was 30.8%.

In the case of `COc1cc(/C=N/NC(=O)c2cc(-c3ccccc3C)nc3ccccc23)cc(OC)c1O`, the inhibition was 3.09%.

As for `CCOc1ccc(/C=C(/C#N)c2nnc(N3CCOCC3)n2-c2ccccc2)cc1OC`, the inhibition is 4.23%.

Turning to `CC[n+]1c(C)n(-c2ccccc2)c2ccc(NC(C)=O)cc21`, the inhibition was 76.3% (active).

On to `Brc1c(CSc2nncc3ccccc23)nc2ccccn12`, for which the inhibition was 65% (active).

For the molecule `COc1ccc(S(=O)(=O)NC(C)c2ccccc2)cc1C(=O)N1CCCCC1` (stereo unspecified), the inhibition was 12.8%.

For `CCCN(c1ccc(C)cc1)c1nc(=O)c2cccnc2s1`, the inhibition is 11.6%.

For `COCC(=O)Nc1ccc(Br)cc1`, the inhibition is -3.01%.

For the molecule `Cc1noc(NS(=O)(=O)c2ccc(N3CC(O)=C(c4ccccc4)C3=N)cc2)c1C`, the inhibition is -2.28%.

As for `CC1CCc2sc(C(=O)NCC(c3ccco3)N3CCCCC3)cc2C1` (stereo unspecified), the inhibition was 16.2%.

Take `COc1ccc(CCNC(=O)CCn2c(=O)c3ccccc3n(CC(=O)NCC3CCCO3)c2=O)cc1OC` (stereo unspecified): the inhibition is 2.58%.

As to `CC(=O)Nc1ccc(Nc2c([N+](=O)[O-])cc(S(C)(=O)=O)cc2[N+](=O)[O-])cc1`, the inhibition was -0.18%.

Turning to `COc1ccc(CC(=O)NC(C)c2ccc(Cl)c(Cl)c2)cc1S(=O)(=O)N1CCOCC1` (stereo unspecified), the inhibition is -4.33%.

Regarding `O=C(NCCOCc1ccc(Cl)cc1)c1ncn[nH]1`, the inhibition was 84.5% (active).

For `C=CCOC(=O)C1=C[C@@H](c2ccc3c(c2)OCO3)C[C@@H](OCCCCO)O1`, the inhibition is 98.8% (active).

For the molecule `CCN(CC(=O)Nc1ccccc1C(F)(F)F)C(=O)C1CCN(C(=O)Nc2ccccc2)CC1`, the inhibition was 7.33%.

For `CCOC(=O)CCNC(=O)N1CCCC(C(=O)c2ccccc2SC)C1` (stereo unspecified), the inhibition is 4.81%.

Turning to `CCCCNc1nc2c(c(=O)[nH]c(=O)n2C)n1CCOc1ccccc1`, the inhibition is -15.8%.

As to `c1ccc(Cc2cc[n+](Cc3ccccc3)cc2)cc1`, the inhibition is 20.7%.

`C/C(=N\Nc1cccc(C(=O)O)c1)c1ccc2c(c1)Nc1ccccc1S2`: the inhibition was -35.5%.

Consider `C=CCc1c(C)nc2cc(-c3ccccc3)[nH]n2c1=O`, for which the inhibition is 27.4%.

For `O=C(Cn1cnc2c(nnn2-c2ccccc2)c1=O)N1CCC(Cc2ccccc2)CC1`, the inhibition is -4.74%.

For the molecule `COc1ccc(-c2cn3ccc(C)cc3n2)cc1`, the inhibition was -72%.

As to `CC(=O)Nc1ccccc1C(=O)C(=O)Nc1ccc(F)cc1`, the inhibition is -24.7%.

In the case of `c1ccc(-n2nnnc2N2CCOCC2)cc1`, the inhibition is 94.8% (active).

`CC[C@H]1CN2CCc3cc(OC)c(OC)cc3[C@@H]2C[C@@H]1C[C@H]1NCCc2cc(OC)c(OC)cc21`: the inhibition is 71.3% (active).

For `O=C(CN1CCCCC1)NC(=O)Nc1ccccc1F`, the inhibition is -7.73%.

On to `CCOP1(=O)C=C(C(C)(C)C)OC1c1ccc(F)cc1` (stereo unspecified), for which the inhibition was 8.49%.

For the molecule `CCc1ccc(CNC(=O)C2CCCN(c3nc4ccccc4o3)C2)cc1` (stereo unspecified), the inhibition was 5.09%.
